Whole data set: some 33,000 sequences, median “E-score (-0.5 to 0.5)” near -0.013, cut for the highest 2% near 0.3. What follows is part of a selection rich in the highest values, with near analogues and random picks from the rest.
biological target: T1, Msn1 (UniProt P22148); assay: PBM E-score (8-mer binding enrichment) (E-score (-0.5 to 0.5)); higher = stronger / more preferred TF binding; details: protein concentration: 200 nM; construct: GST-full length
T1 sequence: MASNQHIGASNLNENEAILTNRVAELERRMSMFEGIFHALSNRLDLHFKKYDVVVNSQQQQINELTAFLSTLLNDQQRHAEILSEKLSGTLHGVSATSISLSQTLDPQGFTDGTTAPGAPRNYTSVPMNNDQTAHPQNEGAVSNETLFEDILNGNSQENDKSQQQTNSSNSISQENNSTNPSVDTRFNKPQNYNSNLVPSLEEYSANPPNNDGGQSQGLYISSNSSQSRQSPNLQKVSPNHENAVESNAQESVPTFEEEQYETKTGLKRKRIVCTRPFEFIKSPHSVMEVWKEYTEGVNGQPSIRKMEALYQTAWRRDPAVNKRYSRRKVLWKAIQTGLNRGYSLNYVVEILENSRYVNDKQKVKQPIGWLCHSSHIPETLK
Outline: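 GST-tagged yeast TFs (full-length or DNA-binding domain) were made by PURExpress in vitro transcription/translation and applied at about 100-200 nM to universal all-10-mer Agilent arrays. The arrays were made double-stranded by primer extension, on fresh or once-stripped slides. Bound protein was detected with fluorescent anti-GST, and scans were normalised with masliner. Each ungapped eight-base word, pooled with its reverse complement, received an E-score (modified Wilcoxon-Mann-Whitney statistic) from the Universal PBM Analysis Suite.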

| Sequence | PBM E-score |
| --- | --- |
| AAGGGCGG | -0.21 |
| AATATGTC | 0.478 |
| CCTTGCGA | 0.028 |
| TAAGTCCA | 0.26 |
| AACGTCAG | -0.248 |
| AGCTGGTC | -0.0428 |
| AGCAGTTG | -0.0796 |
| GACAATTA | 0.426 |
| CGATTGTA | 0.088 |
| AACTGCCC | -0.105 |
| CAAAGACA | 0.361 |
| TATGACCA | 0.0481 |
| AAGCTAAA | 0.12 |
| GAACCGCA | 0.0554 |
| ATGCAGGC | -0.112 |
| CATGACAC | 0.193 |
| CCTTTGCC | -0.104 |
| AAGACATG | 0.337 |
| AATTGTAC | 0.365 |
| CGAGAGTC | -0.131 |
| GCATCACA | -0.0397 |
| ACATACTC | 0.0584 |

| Sequence | PBM E-score |
| --- | --- |
| TGTCGCAA | 0.324 |
| ATGTCTAA | 0.403 |
| AGGATGTG | -0.0903 |
| GATAAGGC | 0.0376 |
| ATATTAAA | 0.344 |
| AGGTCCTG | 0.0441 |
| GGAGGACA | 0.4 |
| CTCCTAAC | -0.278 |
| CACATATA | 0.0314 |
| TAGTTGCA | 0.0158 |
| ACATATGG | 0.262 |
| ACTCGTAC | -0.0875 |
| CGTACTAA | 0.093 |
| CGTGTCCA | 0.424 |
| CCATAGAG | 0.0389 |
| GCTGGAAA | -0.0496 |
| CCGTGTCG | 0.00655 |
| GGAGAACA | 0.0888 |
| ACTAATCA | 0.152 |
| ACGTTGTC | 0.119 |
| TACCCGTA | -0.0437 |
| CCATTAAC | 0.139 |

| Sequence | PBM E-score |
| --- | --- |
| ATTAGGGA | 0.0137 |
| GGTCCAAA | -0.0431 |
| CTTGTCCA | 0.464 |
| ATTATGTA | 0.149 |
| CATGGTCA | 0.117 |
| GCGGCTCC | -0.285 |
| TCTAGCAA | 0.0862 |
| CGTACAAG | 0.0872 |
| ACCGTCGT | 0.142 |
| GGATAGAC | -0.0706 |
| CCATGGAG | -0.119 |
| AGTAGGCA | -0.07 |
| AAGTACAT | 0.356 |
| CTCCGGAC | 0.224 |
| CAATTGTA | 0.184 |
| AATCCTTC | -0.0471 |
| ACAAATTA | 0.357 |
| GCGTGTAC | 0.203 |
| AGAGTCCG | 0.0522 |
| ATCCGAGA | 0.187 |
| ACAAAATG | 0.312 |
| TCAGACAA | 0.367 |

| Sequence | PBM E-score |
| --- | --- |
| TGTACACA | 0.279 |
| AACATATA | 0.0881 |
| AAAGACAG | 0.193 |
| CGACAAAG | 0.294 |
| GGGTACAA | 0.198 |
| ACCATGGG | -0.161 |
| TAGGCAAA | 0.0155 |
| AAATGGAT | -0.0165 |
| AGTCATAA | 0.0855 |
| CCACGTGG | -0.276 |
| ATTGCTGC | -0.0878 |
| GTCCGGAC | 0.406 |
| AATTTGTC | 0.488 |
| AGACAATA | 0.428 |
| CACATCTA | 0.0157 |
| AATTCTCT | -0.229 |
| AGACAAGG | 0.162 |
| CATTGTGC | 0.0753 |
| AAGGTCCG | -0.0417 |
| GATTGTAC | 0.0546 |
